Results: PubChem BioAssay (Tox21)
Records with an inconclusive call do not appear. Where a call stands in place of a potency, no number is given. The source made the active and inactive calls. Unless noted, the call rests on the fitted dose curve; in most records, active means well fitted curve in the direction sought with a large enough effect in the repeat runs; inconclusive means weak or mixed curves; inactive means no such curve, though single readings can be large; an effect the other way counts as inactive or inconclusive.

Assays:
[1] = qHTS assay to identify small molecule agonists of the vitamin D receptor (VDR) signaling pathway - cell viability counter screen (AID 743224); further: series mostly up to about 63 µM; nearly all actives have a fitted effect of over 50% in size
How it was run: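 Luminescence from CellTiter-Glo, read after 30 min at room temperature, reports viability of VDR-bla cells treated with compounds for 16 h at 37C in the wells used for the beta-lactamase FRET read.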

[2] = qHTS assay to identify small molecule antagonists of the vitamin D receptor (VDR) signaling pathway - cell viability counter screen (AID 743225); further: nearly all actives have a fitted effect of over 50% in size
How it was run: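 VDR-bla HEK 293T cells, 4 h pre-incubation at 37C, then compound plus 1-alpha,25-dihydroxyvitamin D3 (3 nM final) for 16 h. After the beta-lactamase FRET read, CellTiter-Glo was added to the same wells; luminescence after 30 min at room temperature.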

[3] = qHTS assay to identify small molecule agonists of the NFkB signaling pathway (AID 1159509; active means well fitted curve in the direction sought with a large enough effect in the signal ratio in the repeat runs, not every such curve was filed as active; the % refers to the signal ratio; further: series mostly up to about 61 µM)
How it was run: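 NFkB-bla ME-180 cells with a beta-lactamase reporter under an NF-kB response element were plated overnight, treated with compounds in DMSO for 5 hr at 37 C, then loaded with FRET substrate for 1.5 hr at room temperature.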

[4] = qHTS assay to identify small molecule agonists of the NFkB signaling pathway - cell viability counter screen (AID 1159515; calls by dose curve; further: series mostly up to about 61 µM; nearly all actives have a fitted effect of over 55% in size)
How it was run: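 Luminescence from CellTiter-Glo (30 min, room temperature) gives viability, measured in the same wells as the beta-lactamase reporter read. Cells were NFkB-bla ME-180, 2,000 per well, treated 5 hr with compounds.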

[5] = qHTS assay to identify small molecule agonists of the endoplasmic reticulum stress response signaling pathway (AID 1159516; active means well fitted activation curve with a large enough effect in the signal ratio in the repeat runs, not every such curve was filed as active; the % refers to the signal ratio)
How it was run: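 Read-out is beta-lactamase cleavage of a FRET substrate (405 nm excitation; 460 and 530 nm emissions) in ESRE-bla HeLa cells after a 5 hr compound exposure at 37 C. Substrate incubation ran 2 hr at room temperature.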

[6] = qHTS assay to identify small molecule antagonists of the retinoid-related orphan receptor gamma (ROR-gamma) signaling pathway - cell viability counter screen (AID 1159520); further: nearly all actives have a fitted effect of over 50% in size; further: potency means the concentration at half of the fitted maximal effect
How it was run: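 Tet-on ROR gamma CHO cells (1,000/well) were plated 4 hr, given compounds in DMSO for 2 hr at 37 C, then induced with 1 uM final doxycycline for 16 hr. Viability was read as ATP by CellTiter-Glo luminescence after 30 min.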

[7] = molecular target: Nuclear receptor ROR-gamma (Homo sapiens) (UniProt P51449); test: qHTS assay to identify small molecule antagonists of the retinoid-related orphan receptor gamma (ROR-gamma) signaling pathway (AID 1159521; further: nearly all actives have a fitted effect of over 50% in size; further: potency means the concentration at half of the fitted maximal effect)
How it was run: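 Tet-on RORγ CHO cells carrying a ROR response element–luciferase reporter were pretreated with compounds for 2 h, then induced with 1 uM (final) doxycycline hyclate for 16 h at 37 C. Antagonism was read as decreased ONE-Glo luminescence.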

[8] = qHTS assay to identify small molecule agonists of the AP-1 signaling pathway - cell viability counter screen (AID 1159525; calls by dose curve; further: nearly all actives have a fitted effect of over 55% in size)
How it was run: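 ME-180 AP-1-bla, 2500 cells/well, Opti-MEM + 0.5% dialyzed FBS; overnight 37 °C; cpd 15-pt titration, 5 h 37 °C; CellTiter-Glo 30 min RT; luminescence read; normalised to TOAB and DMSO controls.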

[9] = qHTS assay to identify small molecule agonists of the AP-1 signaling pathway (AID 1159526; calls by dose curve)
[10] = qHTS assay to identify small molecule agonists of the RXR signaling pathway - cell viability counter screen (AID 1159529)
How it was run: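 RXR-alpha-UAS-bla HEK 293T cells in medium with 2% charcoal-stripped FBS were preincubated 5 hr, then exposed to compounds for 16 hr at 37 C. Viability was read as CellTiter-Glo luminescence after 30 min at room temperature.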

[11] = qHTS assay to identify small molecule antagonists of the retinoid acid receptor (RAR) signaling pathway - cell viability counter screen (AID 1159551); further: nearly all actives have a fitted effect of over 35% in size
How it was run: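 Luminescent ATP quantitation (CellTiter-Glo) gave cell viability in C3RL4 cells exposed to test chemicals for 6 h at 37 C alongside 1 uM final retinol.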

[12] = qHTS assay to identify small molecule antagonists of the retinoic acid receptor (RAR) signaling pathway (AID 1159552; further: nearly all actives have a fitted effect of over 50% in size)
How it was run: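 RARE-luc C3RL4 cells; cpds + 1 uM (final) retinol, 6 hr, 37 C/5% CO2; luciferase reagent, 30 min RT, luminescence readout. Inhibitors of retinol-driven signal scored.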

[13] = qHTS assay to identify small molecule agonists of the retinoic acid receptor (RAR) signaling pathway (AID 1159553); further: potency means the concentration at half of the fitted maximal effect
How it was run: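 Luminescence from a RARE-driven luciferase reporter in C3RL4 cells served as the read-out, measured after 30 min with detection reagent at room temperature. Compounds in DMSO were applied for 6 hr at 37 C following overnight seeding.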

[14] = molecular target: Retinoic acid receptor RXR-alpha (Homo sapiens) (UniProt P19793); test: qHTS assay to identify small molecule agonists of the RXR signaling pathway (AID 1159527; calls by dose curve; further: nearly all actives have a fitted effect of over 35% in size)
How it was run: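 GeneBLAzer RXR-alpha-UAS-bla HEK 293T cells in medium with 2% charcoal-stripped FBS, pre-incubated 5 hr at 37 C, then exposed to compounds 16 hr. Beta-lactamase reporter read by FRET substrate, 2 hr room temperature, 460/530 nm emission.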

[15] = qHTS assay to identify small molecule antagonists of the estrogen related receptor (ERR) signaling pathway - cell viability counter screen (AID 1224818);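 further: series mostly up to about 46 µM; viability measured after 17.5 h of compound exposure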
How it was run: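 Multiplexed counter screen to separate cytotoxic compounds from true ERR modulators. ERR cells received DMSO-dissolved compounds after a 6 h pre-incubation, were exposed 17.5 h at 37 C, then assayed with CellTiter-Fluor fluorescence.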

[16] = qHTS assay to identify small molecule antagonists of the estrogen related receptor signaling pathway with the pleiotropic PPARgamma coactivator (PGC) cell viability counter screen (AID 1224822;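 further: series mostly up to about 46 µM; viability read after 17.5 h compound exposure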)
How it was run: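 Cells: PGC/ERR, 2,000/well, 1536-well format. Pre-incubation 6 h, 37 C/5% CO2. Compound exposure 17.5 h, 37 C. Detection: CellTiter-Fluor, 30 min, fluorescence.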

[17] = qHTS assay to identify small molecule agonists of the endoplasmic reticulum stress response signaling pathway - cell viability counter screen (AID 1159517; calls by dose curve)
How it was run: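 Luminescence readout: CellTiter-Glo, 30 min RT, same wells as the ESRE-bla reporter read. HeLa ESRE-bla, 1,500 cells/well, o/n 37 C; cpd 5 hr 37 C/5% CO2.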

Chain of Retinoic acid receptor RXR-alpha (Homo sapiens) (P19793 whole entry, looked up): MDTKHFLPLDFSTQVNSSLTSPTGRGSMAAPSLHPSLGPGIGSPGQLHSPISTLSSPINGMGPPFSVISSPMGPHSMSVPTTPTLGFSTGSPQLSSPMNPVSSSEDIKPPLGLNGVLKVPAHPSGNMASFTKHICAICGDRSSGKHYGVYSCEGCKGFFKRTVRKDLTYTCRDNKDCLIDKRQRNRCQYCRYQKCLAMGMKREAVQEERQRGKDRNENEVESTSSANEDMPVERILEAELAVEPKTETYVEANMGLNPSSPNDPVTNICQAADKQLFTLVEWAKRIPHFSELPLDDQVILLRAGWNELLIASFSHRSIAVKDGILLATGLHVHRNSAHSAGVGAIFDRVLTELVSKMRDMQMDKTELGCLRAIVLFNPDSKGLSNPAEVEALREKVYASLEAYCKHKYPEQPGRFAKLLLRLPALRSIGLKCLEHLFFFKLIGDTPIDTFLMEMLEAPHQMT

Compound | outcome [1] | outcome [2] | outcome [3] | outcome [4] | outcome [5] | Potency [6] | Potency [7] | outcome [8] | Potency [9] | Potency [10] | outcome [11] | outcome [12] | Potency [13] | outcome [14] | outcome [15] | outcome [16] | outcome [17]
S=c1[nH][nH]c(=S)s1 | inactive | inactive | inactive | inactive | inactive | inactive | inactive | inactive | inactive | inactive | inactive | – | – | – | – | – | –
NC(=O)c1cc[n+](CC2=C(C(=O)[O-])N3C(=O)[C@@H](NC(=O)Cc4cccs4)[C@H]3SC2)cc1 | inactive | – | inactive | inactive | inactive | inactive | inactive | inactive | inactive | – | inactive | inactive | inactive | – | – | – | –
CC(=O)OCC(=O)[C@@]1(O)CC[C@H]2[C@@H]3CCC4=CC(=O)C=C[C@]4(C)[C@@]3(F)[C@@H](O)C[C@@]21C | inactive | inactive | inactive | inactive | inactive | inactive | inactive | inactive | inactive | inactive | inactive | – | – | – | – | – | –
C[C@H](CN1CCCC1)C(=O)c1ccc(C(F)(F)F)cc1 | inactive | inactive | inactive | inactive | inactive | – | inactive | inactive | inactive | – | inactive | inactive | – | – | – | – | –
CCCOC(C)=O | inactive | inactive | inactive | inactive | inactive | inactive | inactive | – | inactive | inactive | inactive | inactive | inactive | – | – | – | –
COc1cccc([C@H](O)C2CCN(CCc3ccc(F)cc3)CC2)c1OC | inactive | inactive | inactive | inactive | inactive | inactive | – | inactive | inactive | – | inactive | inactive | – | – | – | – | –
CC1(C)CC(O)CC(C)(C)N1[O] | inactive | inactive | inactive | inactive | inactive | inactive | inactive | inactive | inactive | inactive | inactive | inactive | – | – | – | – | –
CC(C)C[C@H](NC(=O)[C@H](Cc1ccccc1)NC(=O)c1cnccn1)B(O)O | – | inactive | inactive | inactive | inactive | 0.0668 µM (active) | 0.0473 µM (active) | inactive | inactive | – | inactive | inactive | 0.0094 µM (active) | – | – | – | –
CCC(C(=O)O)c1ccc(N2Cc3ccccc3C2=O)cc1 (stereo not given) | inactive | inactive | inactive | inactive | inactive | inactive | – | inactive | inactive | inactive | inactive | inactive | 3.76 µM (active) | – | – | – | –
CC(CCl)OC(C)CCl (stereo not given) | inactive | inactive | inactive | inactive | inactive | inactive | inactive | inactive | inactive | inactive | inactive | inactive | inactive | – | – | – | –
Cc1cc(C)n(CO)n1 | inactive | inactive | inactive | inactive | inactive | inactive | inactive | – | inactive | inactive | inactive | inactive | inactive | – | – | – | –
CCCCOC(=O)C(C)Oc1ccc(Oc2ccc(C(F)(F)F)cn2)cc1 (stereo not given) | inactive | inactive | inactive | inactive | inactive | – | inactive | – | inactive | inactive | inactive | inactive | inactive | – | – | – | –
C[C@H]1C[C@H]2[C@@H]3CCC4=CC(=O)C=C[C@]4(C)[C@@]3(F)[C@@H](O)C[C@]2(C)[C@@]1(O)C(=O)COP(=O)(O)O | inactive | inactive | inactive | inactive | inactive | inactive | inactive | – | inactive | inactive | inactive | – | – | – | – | – | –
C=CC(C)CCC=C(C)C (stereo not given) | inactive | inactive | inactive | inactive | inactive | inactive | inactive | inactive | inactive | – | inactive | – | inactive | – | – | – | –
CCOC(C)OCC | inactive | inactive | inactive | inactive | inactive | inactive | inactive | inactive | inactive | – | inactive | inactive | – | – | – | – | –
CCN(CCCCOC(=O)c1ccc(OC)c(OC)c1)C(C)Cc1ccc(OC)cc1 (stereo not given) | inactive | – | inactive | inactive | inactive | inactive | inactive | inactive | inactive | – | inactive | inactive | inactive | – | – | – | –
OCCc1ccncc1 | inactive | inactive | inactive | inactive | inactive | – | inactive | inactive | – | – | inactive | inactive | inactive | inactive | – | – | –
CCCCOC(=O)CC#N | inactive | inactive | inactive | inactive | inactive | inactive | inactive | inactive | inactive | inactive | inactive | inactive | – | – | – | – | –
Cc1c(Nc2ncccc2C(=O)O)cccc1C(F)(F)F | inactive | inactive | inactive | inactive | inactive | inactive | – | inactive | inactive | – | inactive | inactive | – | – | – | – | –
CCc1c(C)[nH]c2c1C(=O)C(CN1CCOCC1)CC2 (stereo not given) | inactive | inactive | inactive | inactive | inactive | inactive | inactive | inactive | – | inactive | inactive | inactive | inactive | inactive | inactive | inactive | –
CC(C)CCCCCOC(=O)CS | inactive | inactive | inactive | inactive | inactive | – | inactive | inactive | inactive | inactive | inactive | inactive | – | – | – | – | –
CCCCCCCCCC(C)C=O (stereo not given) | inactive | – | inactive | inactive | inactive | – | inactive | inactive | inactive | inactive | inactive | inactive | – | – | – | – | –
Cc1cc(C)c(C)c(O)c1 | inactive | inactive | inactive | inactive | inactive | inactive | – | inactive | – | – | inactive | inactive | inactive | inactive | – | – | –
Cc1ccc(Cl)c(OCC(O)CNC(C)(C)C)c1 (stereo not given) | – | inactive | inactive | inactive | inactive | inactive | inactive | inactive | – | – | inactive | inactive | – | inactive | – | – | –
CC/C=C/CCO | inactive | – | – | inactive | inactive | inactive | – | inactive | inactive | inactive | inactive | – | – | – | – | – | inactive
SCCOCCOCCS | inactive | inactive | inactive | inactive | inactive | inactive | inactive | inactive | inactive | – | inactive | – | – | – | – | – | –
Nc1ccccc1Nc1ccccc1 | inactive | inactive | inactive | inactive | inactive | inactive | inactive | inactive | inactive | inactive | – | inactive | – | – | – | – | –
C/C(=C\C(C)CC(C)CC(C)C)C1CC(=O)OC1=O (stereo not given) | inactive | inactive | inactive | inactive | inactive | inactive | inactive | inactive | inactive | inactive | inactive | – | – | – | – | – | –
